# Measurements reported in PubChem BioAssay (NCATS).
# Inconclusive results are not listed. A call without a number means that no potency is given here. Activity calls are given as the source filed them. The call rests on the fitted dose curve; in most records, active means well fitted curve in the direction sought with a large enough effect; inconclusive means small, poorly fitted or top-dose-only effect, or another doubt; inactive means no such curve, though single readings can be large; an effect the other way counts as inactive or inconclusive.
# Test: High Content Imaging Cell-Based qHTS for Inhibitors of the mTORC1 Signaling Pathway in MEF (Tsc2-/-, p53-/-) Cells (AID 2666);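 further: percent of cells scored positive for phospho-rpS6 Ser235/236 immunostaining by imaging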
# Conditions: series mostly up to 38.3 µM
# Procedure, shortened: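 Read-out: % positive cells per well, with thresholds from highest- and lowest-signal wells, based on phospho-rpS6 (Ser235/236) intensity normalized to Hoechst nuclear stain. Cells: Tsc2-/-, p53-/- MEFs carrying empty vector; compound 24 hrs, 37 degree Celsius.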
row,SMILES,Potency
1,CC(=O)SCC[N+](C)(C)C,inactive
2,O=C(O)c1cc(=O)c2ccccc2[nH]1,inactive
3,NCCCCCCCCCCN,inactive
4,CN1[C@@H](CC(=O)c2ccccc2)CCC[C@H]1C[C@H](O)c1ccccc1,inactive
5,C[C@@H](CN1CCC(Cc2ccccc2)CC1)[C@@H](O)c1ccc(O)cc1,inactive
6,Cc1ccc(C(=O)O[C@H](C(=O)O)[C@@H](OC(=O)c2ccc(C)cc2)C(=O)O)cc1 (tested in a mixture with another compound),inactive
7,OCC1O[C@H](O)C(Cl)C(O)C1O (stereo not given in full),inactive
8,NCCCCC(=O)O,inactive
9,NC(=O)C(=O)O,inactive
10,O=C(O)CC1CCCc2ccccc2C1O (stereo not given),inactive
11,S=C(S)OC1CC2CC1C1CCCC21 (stereo not given),inactive
12,CC(=O)N[C@H](C(=O)O)C(C)(C)SN=O,inactive
13,CC1CN(S(=O)(=O)c2cccc3cnccc23)CCN1 (stereo not given),inactive
14,CCCCCCCCCCCCCCCC(=O)NCC(COP(=O)([O-])OCC[N+](C)(C)C)OCC (stereo not given),inactive
15,CN(C)c1nc(N)c(C(=O)N=C(N)N)nc1Cl,inactive
16,N=C(N)SCCc1ccc(CCSC(=N)N)cc1,inactive
17,CC1(C)CCC=[N+]1[O-],inactive
18,CN1CCC[C@H]1c1cccnc1,inactive
19,O=C(O)CNC(=O)C(CS)Cc1ccccc1 (stereo not given),inactive
20,C=CC(N)CCC(=O)O (stereo not given),inactive
21,COc1cc2c(CCNC(C)=O)c[nH]c2cc1Cl,inactive
22,COc1cc(C(O)CO)ccc1OS(=O)(=O)O (stereo not given),inactive
23,c1ccc(-c2ccccn2)nc1,inactive
24,NO,inactive
25,O=C(O)c1cc(=O)c2c(Cl)cc(Cl)cc2[nH]1,inactive
26,NCCSSCCN,inactive
27,O=c1[nH]c2cc([N+](=O)[O-])c([N+](=O)[O-])cc2[nH]c1=O,inactive
28,CN1C2CCC1CC(OC(=O)C(O)c1ccccc1)C2 (stereo not given),inactive
29,O=C(O)[C@@H]1C[C@@H](C(=O)O)N1,inactive
30,Cn1c(=O)c2[nH]c(-c3ccccc3)nc2n(C)c1=O,inactive

# Test: High Content Imaging Cell-Based qHTS for Inhibitors of the mTORC1 Signaling Pathway in MEF Cells (AID 2667);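 further: Tsc2-/- p53-/- MEFs stably re-expressing wild-type Tsc2 exposed 24 h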
# Conditions: series mostly up to 38.3 µM
# Procedure, shortened: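 MEF (Tsc2-/-, p53-/-, WT Tsc2 re-expressed); cpd 24 h, 37 °C; PFA fix; Alexa-488 anti-p-rpS6 Ser235/236, PI, Hoechst; IN Cell imaging; Hoechst/Alexa-488 intensity ratio; % active cells, thresholds set from rapamycin and DMSO wells.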
row,SMILES,Potency
1,CC(=O)SCC[N+](C)(C)C,inactive
2,O=C(O)c1cc(=O)c2ccccc2[nH]1,inactive
3,NCCCCCCCCCCN,inactive
4,CN1[C@@H](CC(=O)c2ccccc2)CCC[C@H]1C[C@H](O)c1ccccc1,inactive
5,C[C@@H](CN1CCC(Cc2ccccc2)CC1)[C@@H](O)c1ccc(O)cc1,inactive
6,Cc1ccc(C(=O)O[C@H](C(=O)O)[C@@H](OC(=O)c2ccc(C)cc2)C(=O)O)cc1 (tested in a mixture with another compound),inactive
7,OCC1O[C@H](O)C(Cl)C(O)C1O (stereo not given in full),inactive
8,NCCCCC(=O)O,inactive
9,NC(=O)C(=O)O,inactive
10,O=C(O)CC1CCCc2ccccc2C1O (stereo not given),inactive
11,S=C(S)OC1CC2CC1C1CCCC21 (stereo not given),inactive
12,CC(=O)N[C@H](C(=O)O)C(C)(C)SN=O,inactive
13,CC1CN(S(=O)(=O)c2cccc3cnccc23)CCN1 (stereo not given),inactive
14,CCCCCCCCCCCCCCCC(=O)NCC(COP(=O)([O-])OCC[N+](C)(C)C)OCC (stereo not given),inactive
15,CN(C)c1nc(N)c(C(=O)N=C(N)N)nc1Cl,inactive
16,N=C(N)SCCc1ccc(CCSC(=N)N)cc1,inactive
17,CC1(C)CCC=[N+]1[O-],inactive
18,CN1CCC[C@H]1c1cccnc1,inactive
19,O=C(O)CNC(=O)C(CS)Cc1ccccc1 (stereo not given),inactive
20,C=CC(N)CCC(=O)O (stereo not given),inactive
21,COc1cc2c(CCNC(C)=O)c[nH]c2cc1Cl,inactive
22,COc1cc(C(O)CO)ccc1OS(=O)(=O)O (stereo not given),inactive
23,c1ccc(-c2ccccn2)nc1,inactive
24,NO,inactive
25,O=C(O)c1cc(=O)c2c(Cl)cc(Cl)cc2[nH]1,inactive
26,NCCSSCCN,inactive
27,O=c1[nH]c2cc([N+](=O)[O-])c([N+](=O)[O-])cc2[nH]c1=O,inactive
28,CN1C2CCC1CC(OC(=O)C(O)c1ccccc1)C2 (stereo not given),inactive
29,O=C(O)[C@@H]1C[C@@H](C(=O)O)N1,inactive
30,Cn1c(=O)c2[nH]c(-c3ccccc3)nc2n(C)c1=O,inactive
